Compound activity from PubChem BioAssay.
Rows were chosen to be rich in hits. Some 2.2% of all compounds tested hit in one or more screens of this group.
MEX-5 binding: C. elegans MEX-5 TCR-2 RNA binding activity. activity score (negative = inhibition of binding), % at 10 µM. Q9XUB2. MEX-5/FITC-TCR2 RNA binding, fluorescence polarization; hits give low values. 300,000 tested, 0.38% active. AID 1832;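 active means inhibition past about -25% in most replicates, and total fluorescence under double the plate's negative control median, limit read from the data; inconclusive means replicates evenly split on the limit, or fluorescence at least double controls; inactive means too little inhibition in most replicates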;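 further: 0% = DMSO and -100% = 5 µM competing unlabeled TCR2 RNA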
JMJD2C inh: human JMJD2C demethylase inhibition. GST-JMJD2C(1-420) H3K9me3 demethylation, DELFIA europium. inhibition, % at 2.35 µM. 330,000 tested, 0.069% active;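 active means more than half of a compound's replicate wells show inhibition beyond 50%, single wells judged on their own value; inconclusive means some, but no more than half, of replicates pass 50% inhibition; inactive means no replicate passes 50% inhibition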;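 further: signal counts dimethyl H3K9 product captured on neutravidin plate; 0% = median of DMSO wells and 100% = 0.3 times that DMSO median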
VLA-4 inh: inhibition in a human VLA-4 binding assay. P13612. VLA-4 expressing cells, ligand binding flow cytometry. inhibition, % (about 7 µM as worked out from the volumes in the protocol). 330,000 tested, 0.2% active; in the data active means inhibition above about 50%
m5-HT2A agonist: mouse HTR2A agonism via beta-arrestin recruitment | CHO-K1 mHTR2A beta-arrestin complementation, luminescence; percent of 30 µM serotonin response | activation, % at 7.6 µM | 360,000 tested, 0.66% active | P35363;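 active means activation above a run cutoff, the mean activation of all tested compounds plus 3 SD, cut at about 14% in these data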;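 further: 0% = plate median of compound wells and 100% = 30 µM serotonin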
Target sequence (P35363 whole entry, looked up): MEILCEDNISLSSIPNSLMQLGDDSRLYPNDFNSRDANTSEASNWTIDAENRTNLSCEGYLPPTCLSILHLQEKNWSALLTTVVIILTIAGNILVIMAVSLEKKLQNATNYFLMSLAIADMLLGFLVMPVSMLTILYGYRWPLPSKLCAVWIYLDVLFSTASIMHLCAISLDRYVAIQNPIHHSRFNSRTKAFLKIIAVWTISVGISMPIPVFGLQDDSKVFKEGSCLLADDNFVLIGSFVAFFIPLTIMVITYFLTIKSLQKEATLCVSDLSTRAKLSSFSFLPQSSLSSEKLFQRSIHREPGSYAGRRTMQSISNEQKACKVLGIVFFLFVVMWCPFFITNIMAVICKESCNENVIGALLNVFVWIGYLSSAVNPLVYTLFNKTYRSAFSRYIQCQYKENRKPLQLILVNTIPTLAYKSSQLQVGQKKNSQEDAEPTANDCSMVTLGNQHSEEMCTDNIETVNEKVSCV
V-ATPase pH: regulators of yeast V-ATPase proton transport; S. cerevisiae, pHLuorin cytosolic pH fluorescence; response, % at 10 µM; 350,000 tested, 0.37% active; AID 504577; in the data active means response mostly above about 7.3%, no sharp cut-off; inactive means mostly below about 5.4%; further: actives read high
Granule exo inh: blocks lytic granule exocytosis. TALL-104 LAMP-1 surface exposure, flow cytometry; cells stimulated with thapsigargin and PMA. inhibition, % at 10 µM. 360,000 tested, 0.66% active. AID 651702;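 active means inhibition above about 55%, limit read from the data; inconclusive means no clear call, values can overlap the other calls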
MOR ag counter: activates human mu opioid receptor in HTR2A counterscreen. U2OS OPRM1 beta-arrestin PathHunter, luminescence; DMSO 0%, DAMGO 9.3 µM 100%. activation, % at 9.3 µM. shares compounds with m5-HT2A agonist. AID 624380. 2,300 tested, 5.3% active;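 active means mean activation above the mean of DMSO-only wells plus 3 SD, cut at about 0.5% in these data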
HTR2A ag conf: confirmation of mouse HTR2A serotonin receptor agonists; shares compounds with m5-HT2A agonist; CHO-K1 PathHunter beta-arrestin recruitment, luminescence; DMSO 0%, 30 µM serotonin 100%; activation, % at 7.6 µM; 2,300 tested, 19% active; AID 624381;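 active means mean activation across triplicates above the hit threshold derived in the original primary screen, cut at about 15% in these data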
* marks the source's active call; other numbers are inactive results.

For Cc1ccccc1N1CCN(C2CCCN(C(=O)Cc3c(C)noc3C)C2)CC1 (configuration not stated) the results were MEX-5 binding -1, JMJD2C inh 11, VLA-4 inh 1, m5-HT2A agonist -6, V-ATPase pH -2 and Granule exo inh -4.
COc1ccc(-n2c(/C=C/c3ccc(O)cc3)nc3ccccc3c2=O)cc1 was read as MEX-5 binding -2, JMJD2C inh 1, VLA-4 inh -10, m5-HT2A agonist -5, V-ATPase pH 4 and Granule exo inh 4.
Screening COP(=O)(OC)C1(Nc2ccc(C)cc2)CCCCC1 returned MEX-5 binding -1, JMJD2C inh 17, VLA-4 inh 3, m5-HT2A agonist 15*, V-ATPase pH 6, Granule exo inh 0, MOR ag counter -1 and HTR2A ag conf -3.
For COc1nc2ccccc2nc1N1CCN(C)CC1 the results were MEX-5 binding -2, JMJD2C inh 2, VLA-4 inh 7, m5-HT2A agonist -3, V-ATPase pH 3 and Granule exo inh -6.
`CC(C)N1CCOC(c2ccc(O)c(O)c2)C1` (configuration not stated) gave m5-HT2A agonist 35*, Granule exo inh -3, MOR ag counter -1 and HTR2A ag conf 113*.
CCOc1cc2c(cc1OCC)-n1cccc1C(c1ccccc1F)NC2 (configuration not stated) was read as MEX-5 binding 2, JMJD2C inh 1, VLA-4 inh 9, m5-HT2A agonist -7, V-ATPase pH 0 and Granule exo inh 2.
For Fc1ccccc1CNCCc1c[nH]c2ccccc12 the results were MEX-5 binding 2, JMJD2C inh 8, VLA-4 inh 14, m5-HT2A agonist 19*, V-ATPase pH -4, Granule exo inh 12, MOR ag counter 0 and HTR2A ag conf 24*.
For Cc1ccccc1NC(=O)N1Cc2ccccc2-n2nncc2C1 the results were m5-HT2A agonist 2, V-ATPase pH 0 and Granule exo inh 0.
For CCCN1CC[C@@H]2c3cc(O)ccc3CC[C@@H]21 the results were JMJD2C inh 19, VLA-4 inh -10, m5-HT2A agonist 17*, V-ATPase pH 0, Granule exo inh -1, MOR ag counter 0 and HTR2A ag conf 49*.
`CCC(C)C(NC(=O)CCCNC(=O)CCC(=O)OC1O[C@H]2OC3(C)CC[C@H]4[C@H](C)CCC(C1C)C24OO3)C(=O)O` (some centres not stated) gave MEX-5 binding -1, JMJD2C inh -6, VLA-4 inh 3, m5-HT2A agonist 21*, V-ATPase pH -3, Granule exo inh -7, MOR ag counter 0.6* and HTR2A ag conf -4.
CCC(=NCCc1c[nH]c2ccccc12)c1c(O)n(C)c(=O)n(C)c1=O was read as MEX-5 binding 2, JMJD2C inh -8, VLA-4 inh -8, m5-HT2A agonist 27*, V-ATPase pH 6, Granule exo inh 5, MOR ag counter 0 and HTR2A ag conf -1.
COc1ccc(CN2C(=O)C(CC(=O)NCc3ccco3)CC(C(=O)N(C)C)=C2C)cc1 (configuration not stated) was read as m5-HT2A agonist 7, V-ATPase pH 0 and Granule exo inh 5.
`Cc1nn(Cc2ccc(Cl)cc2Cl)c(Cl)c1C(=O)O` gave MEX-5 binding 1, JMJD2C inh -5, VLA-4 inh 28, m5-HT2A agonist 4, V-ATPase pH -2 and Granule exo inh -2.
Clc1cccc(N2CCNCC2)c1 was read as MEX-5 binding 2, JMJD2C inh inconclusive, VLA-4 inh 0, m5-HT2A agonist 25*, V-ATPase pH -2, Granule exo inh -5, MOR ag counter -1 and HTR2A ag conf 7.
`CCOc1ccc(-n2c(-c3cccs3)nc3ccccc3c2=O)cc1` gave MEX-5 binding 1, JMJD2C inh 1, VLA-4 inh 3, m5-HT2A agonist 1, V-ATPase pH -2 and Granule exo inh 0.
Screening O=C1NC(=O)C2(CCN(c3ccccc3)CC2)C(=O)N1 returned m5-HT2A agonist 0, V-ATPase pH 3 and Granule exo inh -19.
For O=C(/C=C/c1ccccc1)c1c(O)n(CCc2ccccc2)c(=O)[nH]c1=O the results were MEX-5 binding -4, JMJD2C inh -6, VLA-4 inh -6, m5-HT2A agonist 15*, V-ATPase pH -2, Granule exo inh 0, MOR ag counter -1 and HTR2A ag conf 1.
`CCOC(=O)c1c(C)n(C(C)C)c2ccc(OC(=O)c3ccc(N4C(=O)CCC4=O)cc3)cc12` gave MEX-5 binding 1, JMJD2C inh -4, VLA-4 inh 10, m5-HT2A agonist 16*, V-ATPase pH -1, Granule exo inh 0, MOR ag counter 0 and HTR2A ag conf 3.
Screening COc1cc(/C=C/[N+](=O)[O-])ccc1O returned MEX-5 binding -10, JMJD2C inh 5, VLA-4 inh -17, m5-HT2A agonist -14, V-ATPase pH -4 and Granule exo inh 19.
For O=C(NCc1cccnc1)C(Cl)(Cl)Cl the results were MEX-5 binding 1, JMJD2C inh -5, VLA-4 inh -4, m5-HT2A agonist 24*, V-ATPase pH -1, Granule exo inh -5, MOR ag counter -1 and HTR2A ag conf -4.
Screening CN1C[C@H](CO)C=C2c3cccc4[nH]cc(c34)C[C@H]21 returned MEX-5 binding inconclusive, JMJD2C inh 3, VLA-4 inh -8, m5-HT2A agonist 30*, V-ATPase pH 3, Granule exo inh 13, MOR ag counter 0 and HTR2A ag conf 94*.
For Clc1ccccc1CN1CCN(c2ccccc2)CC1 the results were MEX-5 binding 0, JMJD2C inh 14, VLA-4 inh 22, m5-HT2A agonist 27*, V-ATPase pH -3, Granule exo inh -2, MOR ag counter 0 and HTR2A ag conf 53*.
Screening CC(Cc1ccccc1)NC(=O)/C=C/c1ccc(Cl)cc1 (configuration not stated) returned MEX-5 binding -1, JMJD2C inh 11, VLA-4 inh 12, m5-HT2A agonist -6, V-ATPase pH 1 and Granule exo inh 14.
`c1ccc(C2(N3CCCCC3)CCCCC2)cc1` gave VLA-4 inh 10, m5-HT2A agonist 1, V-ATPase pH 1 and Granule exo inh 2.
